Compounds with a hit are over-represented: about 13% of the library has one in this group of screens.
HADH2 inh: blocks human hydroxyacyl-CoA dehydrogenase type II; Q99714; recombinant HADH2, NADH fluorescence, beta-hydroxybutyryl-CoA; actives 3.4% (n = 73,000); Potency, µM (doses to about 57.1 µM), for inactives: at the highest dose activity change, negative = inhibition, actives largely listed as inhibitors; further: potency means the concentration at half of the fitted maximal effect; on the % scale 0 is the no-effect control and ±100 the full control effect; nearly all actives have a fitted effect of over 60% in size
Target sequence (Q99714 whole entry, looked up, one chain of several): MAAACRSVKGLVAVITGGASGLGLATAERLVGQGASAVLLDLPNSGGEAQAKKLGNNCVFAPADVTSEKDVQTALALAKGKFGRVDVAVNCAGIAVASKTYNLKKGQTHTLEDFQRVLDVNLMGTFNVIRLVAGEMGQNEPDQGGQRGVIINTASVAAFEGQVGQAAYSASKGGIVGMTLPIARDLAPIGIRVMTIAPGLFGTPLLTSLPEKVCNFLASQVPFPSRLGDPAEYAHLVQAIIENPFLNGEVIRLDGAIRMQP
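His-tagged recombinant enzyme from E. coli, 20 nM, preincubated 15 min RT with compound; reaction started with 1 mM NAD+ and 90 uM beta-hydroxybutyryl-CoA in 100 mM Tris-HCl pH 9.0. NADH fluorescence (ex 360/em 450) read over 4 min; last-minus-first difference.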
AID923: qHTS Assay for Allosteric/Competitive Inhibitors of Caspase-1: Spectroscopic Profiling in AFC Spectral Region. Potency, µM (titrated, usually from 57.5 µM), for inactives: top-dose fluorescence increase, actives largely listed as activators. actives 1.1% (n = 75,000). compound fluorescence, AFC spectral region (405/520 nm); further: potency means the concentration at half of the fitted maximal effect; 0% is about no effect
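Titrations up to 57 uM read every 20 sec for 3 min (405/520 nm) with 50 nM caspase 1 and 5 uM Ac-WEHD-AFC, pH 7.5 HEPES buffer. Fluorescence-vs-time intercept gave baseline, scaled against on-plate AFC standard.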
Bst PK mod: pyruvate kinase (B. stearothermophilus) modulation. purified pyruvate kinase, luminescence ATP production; ribose 5-phosphate activator present at AC10. actives 1.2% (n = 51,000). AID 361. Potency, µM; in the data active means potency below about 11 µM; inconclusive means mostly about 12 µM to 25 µM;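 the screen sought inhibitors and activators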;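 further: potency means the concentration at half of the fitted maximal effect; scaled between full activation by ribose 5 phosphate and full inhibition by luteolin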
4MU fluor: compound fluoresces in the 4-MU spectral region; actives 11% (n = 59,000); AID 589; compound autofluorescence, 340/450 nm, 4-MU equivalents; active compounds read high; max dye-equivalent concentration, M; in the data active means max dye-equivalent concentration above about 10 nM; inconclusive means mostly about 1.1 nM to 9.6 nM
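Compounds in 100 mM Tris, pH 8.0, incubated 15 min at room temperature, then fluorescence read at 340 nm excitation/450 nm emission. Signal converted to 4-MU dye-equivalent concentration using an on-plate six-point 4-MU standard curve.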
A350 fluor: compounds fluorescent in Alexa 350 spectral region. Compound autofluorescence, 340/450 nm, Alexa 350 dye-equivalents; active compounds read high. max dye-equivalent concentration, M. actives 11% (n = 59,000). AID 590; in the data active means max dye-equivalent concentration above about 10 nM; inconclusive means mostly about 1.1 nM to 9.6 nM
HSD17B inhib: blocks hydroxysteroid 17-beta dehydrogenase activity. Q99714. recombinant HSD17B10, NADH fluorescence kinetic. Potency, µM (highest dose often 57.1 µM), for the others: at the top dose activity change, negative = inhibition, most hits filed as inhibitors. actives 7.6% (n = 75,000). AID 893;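 further: the protocol describes HADH2 (HSD17B10) and not the HSD17B4 of the title; potency means the concentration at half of the fitted maximal effect; on the % scale 0 is the no-effect control and ±100 the full control effect; nearly all actives have a fitted effect of over 70% in size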
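Activity followed as NADH fluorescence increase (ex 360, em 450 nm) every 30 seconds for 4 min, using final 90 uM beta-hydroxybutyryl CoA and 1 mM NAD+. Recombinant His-tagged enzyme, 20 nM, pH 9.0 Tris buffer, 15 min compound preincubation.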
Active calls of the source: *; i = inactive; ? = inconclusive; · = no result shown; ! = not active in a repeat; [ ] = dose if it differs, or a comment. Unless noted, the call rests on the fitted dose curve; in most records, active means well fitted curve in the direction sought with a large enough effect; inconclusive means small, poorly fitted or top-dose-only effect, or another doubt; inactive means no such curve, though single readings can be large; an effect the other way counts as inactive or inconclusive.

SMILES	HADH2 inh	AID923	Bst PK mod	4MU fluor	A350 fluor	HSD17B inhib
O=C(NCCCN1CCOCC1)c1cc(-c2ccc3c(c2)OCO3)nc2ccccc12	-4%	-1%	·	·	·	32µM*
CC(C)(C)OC(=O)N[C@@H](Cc1ccccc1)c1nnc(SCC(=O)O)o1	5%	-1%	>57	i	?	4%
Cc1nc(Nc2ccccc2)c2nc(-c3ccccc3)n(CCCN3CCCCC3C)c2n1 (centres undefined)	24%	0%	·	·	·	32µM*
COc1ccc(OC)c(-c2cc(C(=O)Nc3c(C)nn(Cc4ccc(Cl)cc4)c3C)no2)c1	?	2%	>57	2.4e-08M*	1.9e-08M*	32µM*
CCCn1c(C)nc2c(NC3CCN(Cc4ccccc4)C3)nc(C)nc21 (centres undefined)	7%	0%	·	·	·	8%
COC(=O)C1=C(C)N(Cc2ccccc2)C2=C(C(C)=O)C(c3ccccc3)[C@@](O)(C(=O)OC)C(=O)N2C1c1ccccc1 (some centres undefined)	3.2µM*!	2%[11.5 µM]	·	·	·	-1%[11.4 µM]
O=c1c2c(nc3c(-c4ccccc4)c[nH]n13)CCCC2	-25%	3%	·	·	·	1µM*
COc1ccc(OC)c(-c2cc(C(=O)N3CCc4ccccc4C3)no2)c1	?	2%	>57	?	?	32µM*
O=C(O)COc1ccc(OCCNC[C@@H](O)COc2ccccc2)cc1	3%	-4%	·	·	·	13%
Cc1nc(NC2CCCCC2)c2nc(-c3ccccc3)n(CCN3CCCC3)c2n1	-6%	2%	·	·	·	13µM*
CSc1ccc2c(c1)[C@H](N1CCN(C)CC1)Cc1ccccc1S2	-1%	1%	·	1.6e-07M*!	1.4e-07M*!	37%
CCOc1cc2[nH]c(=O)n(CCCCC(=O)N3CCCCCC3)c(=O)c2cc1OCC	-29%	1%	>57	i	?	?
COC(=O)C(CC(C)C)Oc1ccc2c(C)cc(=O)oc2c1 (centres undefined)	?	-2%	·	·	·	32µM*
Cc1nc(NC2CCCCC2)c2nc(-c3ccccc3)n(CCCN3CCCCC3C)c2n1 (centres undefined)	-5%	0%	·	·	·	20µM*
COc1cccc(CNC(=O)Nc2cccs2)c1	?	4%	>57	i	i	25µM*
O=C(Nc1ccccc1)c1ccc(Cc2nc3ccccc3[nH]2)cc1	3%	1%	·	·	·	1%
COc1ccc2nc3c(c(-c4ccccc4)c2c1)CCC3	-13%	-1%	·	·	·	13µM*
COC(=O)[C@@]1(Cc2ccc(OC)cc2)[C@H]2c3cc(C(=O)N4CCCC4)n(CCF)c3C[C@H]2CN1C(=O)c1ccccc1	0%	1%	·	·	·	-5%
Cc1ccc(-c2nn(-c3ccccc3)cc2C2SCC(=O)N2Cc2ccccc2)o1 (centres undefined)	5%	3%	·	·	·	-26%
Cc1cc(C)n(-c2ccc(C(=O)Nc3sccc3C(N)=O)cc2)n1	-25%	1%	i	2.8e-08M*	2.6e-08M*	-22%
CCn1c(SCC(=O)Nc2cc(NC(C)=O)ccc2OC)nnc1-c1ccncc1	3%	0%	>57	i	i	7%
COCCCNC(=O)CCC(=O)Nc1ccc2nc(N3CCOCC3)cc(C)c2c1	12%	-4%	>57	1.7e-06M*	1.6e-06M*	25µM*
O=C(O)c1ccc(S(=O)(=O)N=Nc2c(O)[nH]c3ccccc23)cc1	6%[11.4 µM]	0%[11.5 µM]	·	?	?	-8%[11.4 µM]
Cc1nnc(C)c2c(C)n(Cc3ccc4c(c3)OCO4)c(C)c12	-28%	14%	>57	8.4e-08M*	2.5e-08M*	20µM*
CN(C)CC[C@H](c1ccc(Br)cc1)c1ccccn1	-2%[25.6 µM]	1%[25.7 µM]	·	1.8e-08M*!	1.7e-08M*!	-3%[25.6 µM]
SMILES	HADH2 inh	AID923	Bst PK mod	4MU fluor	A350 fluor	HSD17B inhib
Cc1ccccc1N1C(=O)c2cc(S(N)(=O)=O)c(Cl)cc2NC1C (centres undefined)	?	-4%	·	·	·	32µM*
COC(=O)[C@H](CCSC)NC(=O)Nc1ccc(C)c(C)c1	5%	2%	>57	2e-08M*	3.1e-08M*	4%
COc1cccc(NS(=O)(=O)c2nc3nc(C)cc(C)n3n2)c1	-10%	-2%	·	·	·	12%
Cc1cc2c(c(N3CCOCC3)n1)C(=O)OC2	-17%	-1%	>57	1.8e-08M*	1.7e-08M*	?
N#Cc1nc(-c2ccco2)oc1NCc1ccc(F)cc1	?	1%	>57	?	?	32µM*
CCc1cc2c(NCCC(=O)O)nc(C)nc2s1	-2%	2%	>11	2.5e-08M*	2.4e-08M*	?
CN1CCc2cc(Cl)c(O)cc2[C@@H](c2ccccc2)C1	?	4%	·	·	·	-18%
c1ccc(-c2nc3cc(Oc4ccc5oc(-c6ccccn6)nc5c4)ccc3o2)nc1	8%	0%	>57	?	?	32µM*
NCCC(=O)N[C@@H](Cc1cnc[nH]1)C(=O)O	-7%	0%	·	i	i	1%
CCC1=C2CC[C@H]3C(=O)N(CC(=O)OC)C(=O)[C@H]3[C@H]2[C@@]2(C)C(=O)N(CC3CC3)C(=O)N2C1=O	·	1%	·	·	·	3%
Cc1ccc2nc(-c3ccccn3)oc2c1	25µM*	2%	6.9*	i	i	25µM*
COc1ccc(N2CCN(C(=O)CN3C(=O)C4CC=CCC4C3=O)CC2)cc1 (centres undefined)	-22%	0%	>57	3.2e-07M*	4e-07M*	25µM*
COc1cc([C@@H](O)CO)ccc1OS(=O)(=O)O	11%	-4%	·	i	i	7%
CCCCCCn1c(CN2CCC(C)CC2)nc2c1c(=O)n(C)c(=O)n2C	7%	-1%	>57	i	i	5%
CCCCCn1c(CN2CCCCC2CC)nc2c1c(=O)n(C)c(=O)n2C (centres undefined)	16%	-5%	·	·	·	20µM*
CC(c1ccccc1F)n1cc(C(=O)NCc2ccncc2)nn1 (centres undefined)	3%	-3%	>57	i	?	2%
O=C(O)C1Nc2c(C(=O)N3CCOCC3)cccc2C2C=CCC12 (centres undefined)	?	11%	·	·	·	?
CO[C@H]1COC(=O)[C@@H](C)COC(=O)[C@H](C)NC(=O)C/C=C\[C@H]1C	1%[11.4 µM]	0%[11.5 µM]	·	·	·	0%[11.4 µM]
Cc1ccc(C)c(Nc2ncnc3nc[nH]c23)c1	136%	-3%	·	·	·	?
CCCCCn1c(CN2CCCCC2C)nc2c1c(=O)n(C)c(=O)n2C (centres undefined)	6%	-3%	>57	i	i	9%
Cc1c(C)n(Cc2ccccc2)c2ncnc(N)c12	6%	0%	>57	?	?	?
Nc1nc2c(ncn2COC(CO)CO)c(=O)[nH]1	-1%[25.6 µM]	0%[25.7 µM]	·	i	i	4%[25.6 µM]
O=c1c2ccccc2c2ccccc2c(=O)n1-c1cc2c3ccccc3ccc2c2ccccc12	13%[11.4 µM]	-2%[11.5 µM]	·	i	i	-2%[11.4 µM]

Assay outcomes deposited in PubChem by National Center for Advancing Translational Sciences (NCATS).
